In the library only some 3.5% were active in any assay of this set; here they are far more common.
TEAD-YAP inh: TEAD-YAP interaction inhibition | HEK-TIYL cells, TEAD-Gal4/YAP UAS-luciferase luminescence | inhibition, % at 9.12 µM | actives 1.4% (n = 640,000) | AID 1259422; in the data active means inhibition above about 32%
GPR151 ag: human GPR151 activation | PathHunter beta-arrestin GPR151 cells, luminescence | activation, % at 11.2 µM | actives 1% (n = 650,000); in the data active means activation above about 4.9%
FBW7 act: activators of human E3 ligase FBW7 | AlphaScreen FBW7–phospho-cyclin E peptide binding, activator screen | normalized activity (activation), % at 26.1 µM | actives 0.13% (n = 650,000); in the data active means normalized activity above about 1.9%;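 further: purified mutant Fbw7 with reduced substrate affinity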
MITF primary: blocks human microphthalmia-associated transcription factor; AlphaScreen MITF homodimerization, bead proximity signal; actives 0.91% (n = 650,000); inhibition, % at 2.6 µM; O75030; in the data active means inhibition above about 50%
Target sequence (O75030 whole entry, looked up): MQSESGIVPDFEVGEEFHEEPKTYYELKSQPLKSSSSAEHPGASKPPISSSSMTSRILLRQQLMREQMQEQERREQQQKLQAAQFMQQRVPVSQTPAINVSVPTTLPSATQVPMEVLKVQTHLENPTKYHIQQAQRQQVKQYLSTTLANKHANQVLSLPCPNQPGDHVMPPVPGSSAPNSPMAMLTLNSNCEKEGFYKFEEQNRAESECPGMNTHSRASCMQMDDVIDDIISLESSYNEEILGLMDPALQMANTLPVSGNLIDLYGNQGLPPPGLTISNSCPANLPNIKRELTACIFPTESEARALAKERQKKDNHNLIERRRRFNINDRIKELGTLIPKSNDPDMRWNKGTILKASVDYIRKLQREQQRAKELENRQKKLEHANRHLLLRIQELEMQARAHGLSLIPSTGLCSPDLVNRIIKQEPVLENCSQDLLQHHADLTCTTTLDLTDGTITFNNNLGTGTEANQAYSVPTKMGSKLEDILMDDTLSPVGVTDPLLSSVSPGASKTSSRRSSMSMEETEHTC
MITF inh conf: human MITF inhibition, confirmation | AlphaScreen MITF homodimerization, biotin/His-MITF beads | actives 16% (n = 4,700) | shares compounds with MITF primary | AID 1259372 | inhibition, % at 2.6 µM;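 active means inhibition above a cutoff derived from the DMSO control wells, cut at about 28% in these data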;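 further: inhibitors lower the bead chemiluminescence by keeping MITF from dimerizing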
AlphaScreen DR: optically interferes with AlphaScreen signal in dose response. AlphaScreen optical interference counterscreen, cell-free. IC50, µM. actives 6% (n = 480). shares compounds with MITF primary. AID 1259373; call rule not given here
AS interf ctr: optically interferes with AlphaScreen signal; shares compounds with MITF primary; LysRS AlphaScreen counterscreen, signal interference, triplicate; inhibition, % at 2.6 µM; actives 7.6% (n = 4,700); AID 1259376;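 active means inhibition above a cutoff derived from the DMSO control wells, cut at about 30% in these data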
Hits are given with their value; 0 = inactive; - = not tested or not shown.

SMILES | TEAD-YAP inh | GPR151 ag | FBW7 act | MITF primary | MITF inh conf | AS interf ctr | others
COc1ccc(-c2ncc(C(=O)NCc3cccc(C(F)(F)F)c3)s2)cc1 | 0 | 0 | 0 | 0 | - | -
COc1cc(CNc2ccccc2)cc2c1OCO2 | 0 | 0 | 0 | 62 | 0 | 0
CC(=O)NC1(c2ccccc2F)CCN(C(=O)CCC(=O)O)CC1 | 0 | 0 | 0 | 76.5 | 0 | 0
COc1cc(CN2CCN(Cc3ccc(Br)cc3)CC2)cc(OC)c1O | 0 | 0 | 0 | 0 | - | -
Fc1ccc(Nc2nc(-c3ccccc3F)nc3ccccc23)c(Cl)c1 | 0 | 0 | 0 | 0 | - | -
CN(CCc1ccccn1)Cc1ccncc1 | 0 | 0 | 0 | 83 | 0 | 0
O=C(NCCc1ccncc1)c1csc(-n2cccc2)n1 | 0 | 0 | 0 | 52 | 0 | 0
C=CCN1C(=O)NC(NC(=O)c2ccc(C)cc2)(C(F)(F)F)C1=O (stereo unspecified) | 0 | 0 | 0 | 0 | - | -
CCOc1ccccc1/C=N\NC(=O)CCn1cnc2ccccc21 | 0 | 0 | 0 | 0 | - | -
CCS(=O)(=O)NC(C)C(c1cccs1)N1CCN(Cc2ccccc2)CC1 (stereo unspecified) | 0 | 0 | 0 | 0 | - | -
CCOC(=O)c1cc(CC)sc1NC(=O)c1cc([N+](=O)[O-])ccc1Cl | 0 | 0 | 0 | 60 | 0 | 0
COc1cccc(CN2CCN(Cc3ccc(OC)cc3OC)CC2)c1 | 0 | 0 | 0 | 81.2 | 0 | 0
c1ccc2c(c1)OCC(c1nc3c(-c4ccncc4)cncc3[nH]1)O2 (stereo unspecified) | 0 | 0 | 0 | 61 | 39 | 0 | AlphaScreen DR=0
Cc1cc(C)cc(N=C2NC(=O)/C(=C/c3ccc(OCc4ccc(Br)cc4)c(Br)c3)S2)c1 | 0 | 0 | 0 | 0 | - | -
COc1ccc(CN(C)CCc2ccccn2)cc1OCc1ccccc1 | 0 | 0 | 0 | 62.4 | 0 | 0
CCN1C(=O)NC(c2cc(Br)ccc2OC)C(C(=O)OC)=C1C (stereo unspecified) | 0 | 0 | 0 | 59 | 0 | 0
COc1ccccc1CN[C@H]1C[C@H]2C(=O)N3CCC[C@@H]3C(=O)N2C1 | 0 | 0 | 0 | 0 | - | -
O=C(NC1(C(F)(F)F)NC(=O)N(c2ccc(F)cc2)C1=O)c1ccc(F)cc1 (stereo unspecified) | 0 | 0 | 0 | 0 | - | -
CC(=O)C(Sc1nc(N)c(NC(=O)c2ccco2)c(=O)[nH]1)C(C)=O | 0 | 0 | 0 | 0 | - | -
CCNc1nc(NCCOc2ccccc2)c2ncn(C3CCCCC3)c2n1 | 0 | 0 | 0 | 54.2 | 0 | 0
CCOc1ccccc1OCCOCCNCc1ccccc1 | 0 | 0 | 0 | 82 | 0 | 0
O=C(NCC1Cc2cc(-c3cnccn3)ccc2O1)c1cccc(N2CCCC2=O)c1 (stereo unspecified) | 0 | 0 | 0 | 52 | 0 | 0
COc1ccc(Br)cc1C(=O)N/N=C/c1cccc([N+](=O)[O-])c1 | 0 | 0 | 0 | 0 | - | -
Cc1ccc(CSc2nc3ccccc3c(=O)n2CC2CCCO2)cc1 (stereo unspecified) | 0 | 0 | 0 | 0 | - | -
CCCC1CC(C)(c2csc(Nc3ccccc3Cl)n2)OC1=O (stereo unspecified) | 0 | 0 | 0 | 0 | - | -
SMILES | TEAD-YAP inh | GPR151 ag | FBW7 act | MITF primary | MITF inh conf | AS interf ctr | others
CCc1ccc(CN(C)CCc2ccccn2)cc1 | 0 | 0 | 0 | 89 | 0 | 0
CCS(=O)(=O)N1CCc2ccc(NS(=O)(=O)Cc3ccccc3F)cc2C1 | 0 | 0 | 0 | 75 | 0 | 0
C=CCc1cc(C)ccc1OCCCCn1ccnc1 | 0 | 0 | 0 | 74.5 | 35.4 | 0 | AlphaScreen DR=0
CCN(CC)C(=O)CN1CCCC(c2ncncc2S(C)(=O)=O)C1 (stereo unspecified) | 0 | 0 | 0 | 63.5 | 0 | 0
Cc1nc(NCCCN2CCOCC2)c2cc(-c3ccccc3)sc2n1 | 0 | 0 | 0 | 55 | 0 | 0
CN1CCOc2cc(S(=O)(=O)NCCc3ccc(Cl)cc3)ccc21 | 0 | 0 | 0 | 0 | - | -
O=C(N/N=C/c1c(O)ccc2ccccc12)C(=O)N1CCCC1 | 0 | 0 | 0 | 0 | - | -
O=C1N[C@@H](Cc2ccccc2)C(=O)N2CCN(C(=O)NCc3ccccc3)C[C@H]12 | 0 | 0 | 0 | 77.0 | 73.7 | 0 | AlphaScreen DR=0
O=C1CCCN1CCCNc1nc(-c2csc3ccccc23)nc2c1ncn2-c1ccsc1 | 0 | 0 | 0 | 0 | - | -
COc1ccc(-n2nnc3c(=O)n(CC(=O)Nc4ccc(C(N)=O)cc4)cnc32)cc1OC | 0 | 0 | 0 | 0 | - | -
OC1(c2cccnc2)CCN(CCc2ccccc2)CC1 | 0 | 0 | 0 | 0 | - | -
O=C(Nc1ccc2c(c1)OCO2)C1CC12CCN(C(=O)c1ccc(-n3ccnc3)cc1)CC2 (stereo unspecified) | 0 | 0 | 0 | 0 | - | -

High-throughput results as filed in PubChem.
